Source: article PMC7862700, “An all-to-all approach to the identification of sequence-specific readers for epigenetic DNA modifications on cytosine”

Columns and labels:
Test in all cases: DAPPL (digital affinity profiling via proximity ligation, sequencing); 10 mM Tris-HCl pH 7.5, 50 mM NaCl, 1 mM DTT, 4% glycerol, room temperature, 30 min; GST-TFs on glutathione beads, 16-mer random dsDNA library, 0.1% formaldehyde crosslink after washing; high values mean tight binding
FLI1 = molecular target: T1, FLI1 (Homo sapiens, UniProt Q01543 1-452); conditions: protein: recombinant; tags: N-terminal GST; dsDNA, one strand shown
T1 sequence: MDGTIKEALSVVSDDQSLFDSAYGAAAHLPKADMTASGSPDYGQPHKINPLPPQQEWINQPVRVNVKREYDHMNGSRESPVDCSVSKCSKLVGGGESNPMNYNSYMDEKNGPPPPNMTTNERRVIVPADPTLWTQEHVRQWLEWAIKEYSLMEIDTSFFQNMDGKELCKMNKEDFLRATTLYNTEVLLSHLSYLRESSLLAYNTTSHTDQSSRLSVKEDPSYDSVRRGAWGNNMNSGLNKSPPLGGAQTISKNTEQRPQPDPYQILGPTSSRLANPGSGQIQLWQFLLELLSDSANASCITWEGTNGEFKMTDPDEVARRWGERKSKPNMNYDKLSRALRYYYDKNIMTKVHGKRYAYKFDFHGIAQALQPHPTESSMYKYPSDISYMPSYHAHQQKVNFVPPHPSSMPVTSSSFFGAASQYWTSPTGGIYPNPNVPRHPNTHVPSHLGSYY
Summary of the method: (§1)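 In yeast, human transcription factors were expressed with a GST fusion, then pulled down on glutathione beads and given DNA barcodes. Pooled with a tag-only sample, they were exposed to 200 nmole of a 16-mer random double-stranded DNA library (Tris/NaCl/DTT/glycerol buffer, room temperature, 30 min), washed, crosslinked with 0.1% formaldehyde, proximity-ligated using BsaI/T4 ligase for 1 h at 37 °C, PCR-amplified and read on an Illumina NextSeq500. Each hexamer's frequency of reads for a factor, divided by the matching frequency for the tag-only sample, gives the binding signal.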

ELK1 = molecular target: T2, ELK1 (Homo sapiens, UniProt P19419 1-428); conditions: protein: recombinant; tags: N-terminal GST; dsDNA, one strand shown
T2 sequence: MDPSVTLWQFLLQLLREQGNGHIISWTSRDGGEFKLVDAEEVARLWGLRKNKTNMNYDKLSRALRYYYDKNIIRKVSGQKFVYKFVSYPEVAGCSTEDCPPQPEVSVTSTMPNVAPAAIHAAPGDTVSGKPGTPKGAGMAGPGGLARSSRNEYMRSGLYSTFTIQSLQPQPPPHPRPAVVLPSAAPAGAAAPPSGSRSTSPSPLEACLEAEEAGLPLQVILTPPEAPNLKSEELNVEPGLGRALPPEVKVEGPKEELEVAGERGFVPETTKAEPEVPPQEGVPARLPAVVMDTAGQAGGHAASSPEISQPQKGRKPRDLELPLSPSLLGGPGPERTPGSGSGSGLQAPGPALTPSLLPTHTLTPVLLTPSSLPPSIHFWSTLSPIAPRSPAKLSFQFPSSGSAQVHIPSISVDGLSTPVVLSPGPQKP
Summary of the method: as §1

GABPA = molecular target: T3, GABPA (Homo sapiens, UniProt Q06546 1-454); conditions: protein: recombinant; tags: N-terminal GST; dsDNA, one strand shown
T3 sequence: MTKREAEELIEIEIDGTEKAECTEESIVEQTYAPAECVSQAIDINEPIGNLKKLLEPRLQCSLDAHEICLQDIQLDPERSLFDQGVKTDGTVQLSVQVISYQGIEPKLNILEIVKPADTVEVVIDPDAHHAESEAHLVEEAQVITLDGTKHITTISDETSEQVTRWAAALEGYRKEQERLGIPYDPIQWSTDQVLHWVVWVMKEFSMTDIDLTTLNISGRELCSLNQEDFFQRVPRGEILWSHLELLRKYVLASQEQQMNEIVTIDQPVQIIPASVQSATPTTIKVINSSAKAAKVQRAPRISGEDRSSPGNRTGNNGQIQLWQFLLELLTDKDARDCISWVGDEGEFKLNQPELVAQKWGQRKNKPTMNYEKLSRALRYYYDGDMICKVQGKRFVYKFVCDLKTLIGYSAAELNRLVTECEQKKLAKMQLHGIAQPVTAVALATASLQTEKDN
Summary of the method: as §1

ERG = molecular target: T4, ERG (Homo sapiens, UniProt P11308 1-479); conditions: protein: recombinant; tags: N-terminal GST; dsDNA, one strand shown
T4 sequence: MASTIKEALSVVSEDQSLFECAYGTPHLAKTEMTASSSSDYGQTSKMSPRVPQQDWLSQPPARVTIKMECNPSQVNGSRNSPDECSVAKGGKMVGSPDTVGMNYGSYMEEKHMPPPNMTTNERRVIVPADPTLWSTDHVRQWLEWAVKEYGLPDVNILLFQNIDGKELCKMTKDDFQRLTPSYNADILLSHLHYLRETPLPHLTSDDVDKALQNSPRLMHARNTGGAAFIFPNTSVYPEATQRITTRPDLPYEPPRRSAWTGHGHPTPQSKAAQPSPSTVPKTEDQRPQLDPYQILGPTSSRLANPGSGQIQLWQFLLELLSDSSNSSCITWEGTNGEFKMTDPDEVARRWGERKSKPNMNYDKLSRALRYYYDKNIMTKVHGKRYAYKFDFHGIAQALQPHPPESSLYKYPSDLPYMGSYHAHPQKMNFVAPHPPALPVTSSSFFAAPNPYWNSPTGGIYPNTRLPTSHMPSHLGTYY
Summary of the method: as §1

ELF1 = ELF1 (Homo sapiens, UniProt P32519 1-619); conditions: protein: recombinant; tags: N-terminal GST; dsDNA, one strand shown
Summary of the method: as §1

EHF = molecular target: T5, EHF (Homo sapiens, UniProt Q9NZC4 1-300); conditions: protein: recombinant; tags: N-terminal GST; dsDNA, one strand shown
T5 sequence: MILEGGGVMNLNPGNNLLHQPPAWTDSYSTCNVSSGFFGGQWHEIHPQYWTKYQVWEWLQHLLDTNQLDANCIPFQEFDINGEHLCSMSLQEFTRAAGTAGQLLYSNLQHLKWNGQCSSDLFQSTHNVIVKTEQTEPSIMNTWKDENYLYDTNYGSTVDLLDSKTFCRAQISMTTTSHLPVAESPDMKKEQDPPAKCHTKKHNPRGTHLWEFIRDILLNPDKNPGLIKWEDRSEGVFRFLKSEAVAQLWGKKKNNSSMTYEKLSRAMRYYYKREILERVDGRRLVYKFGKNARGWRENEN
Summary of the method: as §1

SPI1 = SPI1 (Homo sapiens, UniProt P17947 1-270); conditions: protein: recombinant; tags: N-terminal GST; dsDNA, one strand shown
Summary of the method: as §1

SPIB = SPIB (Homo sapiens, UniProt Q01892 1-262); conditions: protein: recombinant; tags: N-terminal GST; dsDNA, one strand shown
Summary of the method: as §1

ELK3 = molecular target: T6, ELK3 (Homo sapiens, UniProt P41970 1-407); conditions: protein: recombinant; tags: N-terminal GST; dsDNA, one strand shown
T6 sequence: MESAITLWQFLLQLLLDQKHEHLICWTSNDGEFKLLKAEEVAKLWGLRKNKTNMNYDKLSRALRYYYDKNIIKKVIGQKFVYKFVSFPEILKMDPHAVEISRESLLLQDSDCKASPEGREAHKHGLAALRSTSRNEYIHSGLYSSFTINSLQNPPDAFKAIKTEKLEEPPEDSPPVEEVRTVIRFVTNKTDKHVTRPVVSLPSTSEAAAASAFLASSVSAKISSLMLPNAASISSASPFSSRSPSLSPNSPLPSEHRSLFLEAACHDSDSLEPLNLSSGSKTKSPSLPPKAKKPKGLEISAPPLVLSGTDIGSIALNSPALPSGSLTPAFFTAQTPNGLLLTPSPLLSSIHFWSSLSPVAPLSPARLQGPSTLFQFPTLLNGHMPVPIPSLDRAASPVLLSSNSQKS
Summary of the method: as §1

FEV = molecular target: T7, FEV (Homo sapiens, UniProt Q99581 1-238); conditions: protein: recombinant; tags: N-terminal GST; dsDNA, one strand shown
T7 sequence: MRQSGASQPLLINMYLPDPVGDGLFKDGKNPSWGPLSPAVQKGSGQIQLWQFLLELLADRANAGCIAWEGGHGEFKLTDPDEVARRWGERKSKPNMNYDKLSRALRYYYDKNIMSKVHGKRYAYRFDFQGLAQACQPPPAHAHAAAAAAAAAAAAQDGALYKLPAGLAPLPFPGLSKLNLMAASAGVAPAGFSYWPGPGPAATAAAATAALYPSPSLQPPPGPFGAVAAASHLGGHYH
Summary of the method: as §1

ETV5 = ETV5 (Homo sapiens, UniProt P41161 1-510); conditions: protein: recombinant; tags: N-terminal GST; dsDNA, one strand shown
Summary of the method: as §1

HSF1 = HSF1 (Homo sapiens, UniProt Q00613 1-529); conditions: protein: recombinant; tags: N-terminal GST; chain copies: 3; dsDNA, one strand shown
Summary of the method: as §1

SPIC = molecular target: T8, SPIC (Homo sapiens, UniProt Q8N5J4 1-248); conditions: protein: recombinant; tags: N-terminal GST; dsDNA, one strand shown
T8 sequence: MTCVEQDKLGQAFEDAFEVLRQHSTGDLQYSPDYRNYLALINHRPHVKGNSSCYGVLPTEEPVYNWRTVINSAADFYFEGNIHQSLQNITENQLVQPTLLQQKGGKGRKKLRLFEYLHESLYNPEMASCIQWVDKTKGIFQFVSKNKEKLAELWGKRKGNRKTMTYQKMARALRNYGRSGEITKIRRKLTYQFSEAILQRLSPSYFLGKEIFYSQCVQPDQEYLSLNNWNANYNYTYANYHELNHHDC
Summary of the method: as §1

ELF4 = ELF4 (Homo sapiens, UniProt Q99607 1-663); conditions: protein: recombinant; tags: N-terminal GST; dsDNA, one strand shown
Summary of the method: as §1

ELK4 = molecular target: T9, ELK4 (Homo sapiens, UniProt P28324-2 1-405); conditions: protein: recombinant; tags: N-terminal GST; dsDNA, one strand shown
T9 sequence: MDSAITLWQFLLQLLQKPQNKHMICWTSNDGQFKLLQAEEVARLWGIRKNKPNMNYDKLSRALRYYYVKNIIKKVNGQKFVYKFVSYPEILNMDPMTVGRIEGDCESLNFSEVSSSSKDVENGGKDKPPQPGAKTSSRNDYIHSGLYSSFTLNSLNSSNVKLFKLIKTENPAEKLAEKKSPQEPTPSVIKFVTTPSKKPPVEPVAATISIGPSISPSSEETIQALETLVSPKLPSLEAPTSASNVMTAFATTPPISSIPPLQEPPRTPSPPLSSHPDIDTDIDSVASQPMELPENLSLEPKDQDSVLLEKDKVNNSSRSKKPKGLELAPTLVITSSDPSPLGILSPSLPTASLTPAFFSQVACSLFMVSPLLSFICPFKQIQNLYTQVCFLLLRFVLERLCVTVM
Summary of the method: as §1

ETV2 = molecular target: T10, ETV2 (Homo sapiens, UniProt O00321 1-342); conditions: protein: recombinant; tags: N-terminal GST; dsDNA, one strand shown
T10 sequence: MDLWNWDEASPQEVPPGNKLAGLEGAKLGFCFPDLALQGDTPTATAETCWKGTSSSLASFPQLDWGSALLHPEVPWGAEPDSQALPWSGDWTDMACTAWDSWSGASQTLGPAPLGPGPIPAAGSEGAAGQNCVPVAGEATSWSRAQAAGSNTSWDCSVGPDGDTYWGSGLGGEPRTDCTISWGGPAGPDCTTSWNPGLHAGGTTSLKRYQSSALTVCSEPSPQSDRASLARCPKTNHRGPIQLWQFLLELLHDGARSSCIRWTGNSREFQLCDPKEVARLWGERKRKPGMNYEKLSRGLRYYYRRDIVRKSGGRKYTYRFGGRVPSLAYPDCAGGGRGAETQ
Summary of the method: as §1

ELF3 = molecular target: T11, ELF3 (Homo sapiens, UniProt P78545 1-371); conditions: protein: recombinant; tags: N-terminal GST; dsDNA, one strand shown
T11 sequence: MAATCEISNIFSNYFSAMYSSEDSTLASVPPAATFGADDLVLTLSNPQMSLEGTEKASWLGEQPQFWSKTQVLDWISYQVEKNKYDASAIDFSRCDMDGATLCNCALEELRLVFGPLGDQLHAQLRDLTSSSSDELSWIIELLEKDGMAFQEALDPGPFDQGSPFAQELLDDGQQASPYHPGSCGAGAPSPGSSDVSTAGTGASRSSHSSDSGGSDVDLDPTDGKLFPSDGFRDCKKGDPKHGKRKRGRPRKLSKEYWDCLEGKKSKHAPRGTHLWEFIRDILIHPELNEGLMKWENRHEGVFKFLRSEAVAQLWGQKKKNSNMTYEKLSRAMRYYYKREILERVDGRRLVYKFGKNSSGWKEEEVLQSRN
Summary of the method: as §1

CRX = CRX (Homo sapiens, UniProt O43186 1-299); conditions: protein: recombinant; tags: N-terminal GST; dsDNA, one strand shown
Summary of the method: as §1

ETV1 = ETV1 (Homo sapiens, UniProt P50549 1-477); conditions: protein: recombinant; tags: N-terminal GST; dsDNA, one strand shown
Summary of the method: as §1

ETV1, sequence (P50549 whole entry): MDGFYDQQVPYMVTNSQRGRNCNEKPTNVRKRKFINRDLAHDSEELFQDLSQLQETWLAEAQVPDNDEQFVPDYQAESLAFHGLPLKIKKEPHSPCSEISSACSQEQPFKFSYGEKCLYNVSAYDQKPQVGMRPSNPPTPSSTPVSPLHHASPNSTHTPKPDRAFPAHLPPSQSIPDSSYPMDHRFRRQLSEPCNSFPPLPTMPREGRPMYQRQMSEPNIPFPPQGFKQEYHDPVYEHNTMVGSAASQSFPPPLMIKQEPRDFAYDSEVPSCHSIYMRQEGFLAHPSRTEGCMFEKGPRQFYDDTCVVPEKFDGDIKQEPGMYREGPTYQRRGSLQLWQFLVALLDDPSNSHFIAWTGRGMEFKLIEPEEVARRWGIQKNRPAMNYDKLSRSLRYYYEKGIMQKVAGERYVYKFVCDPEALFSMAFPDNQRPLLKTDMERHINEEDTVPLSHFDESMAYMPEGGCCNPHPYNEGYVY
ETV5, sequence (P41161 whole entry): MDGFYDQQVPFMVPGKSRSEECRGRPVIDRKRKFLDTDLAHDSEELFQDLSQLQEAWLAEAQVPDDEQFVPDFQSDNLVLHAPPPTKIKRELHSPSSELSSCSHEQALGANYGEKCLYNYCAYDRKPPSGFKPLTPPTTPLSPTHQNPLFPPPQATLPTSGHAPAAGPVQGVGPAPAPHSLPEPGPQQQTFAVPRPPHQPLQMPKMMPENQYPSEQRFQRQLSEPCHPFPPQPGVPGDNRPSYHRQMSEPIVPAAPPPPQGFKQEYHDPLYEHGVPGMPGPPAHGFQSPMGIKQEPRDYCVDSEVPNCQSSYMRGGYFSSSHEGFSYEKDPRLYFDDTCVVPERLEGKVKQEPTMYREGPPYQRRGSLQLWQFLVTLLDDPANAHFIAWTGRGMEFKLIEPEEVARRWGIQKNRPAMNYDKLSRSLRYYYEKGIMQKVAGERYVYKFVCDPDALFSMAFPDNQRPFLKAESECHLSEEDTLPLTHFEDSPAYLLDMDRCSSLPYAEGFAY
ELF1, sequence (P32519 whole entry): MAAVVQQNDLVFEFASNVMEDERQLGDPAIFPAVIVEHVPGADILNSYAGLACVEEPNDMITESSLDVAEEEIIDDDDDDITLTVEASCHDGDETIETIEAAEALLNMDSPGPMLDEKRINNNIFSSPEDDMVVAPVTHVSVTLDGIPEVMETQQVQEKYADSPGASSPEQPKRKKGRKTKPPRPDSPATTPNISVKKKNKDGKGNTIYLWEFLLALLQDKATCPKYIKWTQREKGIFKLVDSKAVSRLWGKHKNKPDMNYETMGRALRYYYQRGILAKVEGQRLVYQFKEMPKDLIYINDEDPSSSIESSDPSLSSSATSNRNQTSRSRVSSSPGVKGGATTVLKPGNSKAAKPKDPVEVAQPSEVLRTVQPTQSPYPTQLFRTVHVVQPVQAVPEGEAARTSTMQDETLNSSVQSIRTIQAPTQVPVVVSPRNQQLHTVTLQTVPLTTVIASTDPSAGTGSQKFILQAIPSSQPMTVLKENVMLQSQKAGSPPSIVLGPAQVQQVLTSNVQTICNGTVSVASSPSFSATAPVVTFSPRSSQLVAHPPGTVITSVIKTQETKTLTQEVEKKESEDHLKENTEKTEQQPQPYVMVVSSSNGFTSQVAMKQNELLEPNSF
SPIB, sequence (Q01892 whole entry): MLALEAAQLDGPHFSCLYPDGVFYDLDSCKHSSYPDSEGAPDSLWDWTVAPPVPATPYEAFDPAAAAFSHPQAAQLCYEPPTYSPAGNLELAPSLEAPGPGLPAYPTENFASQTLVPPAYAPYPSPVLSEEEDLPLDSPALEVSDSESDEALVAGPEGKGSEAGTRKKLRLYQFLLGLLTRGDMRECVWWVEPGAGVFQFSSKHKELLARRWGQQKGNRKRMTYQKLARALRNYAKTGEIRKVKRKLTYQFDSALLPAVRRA
HSF1, sequence (Q00613 whole entry): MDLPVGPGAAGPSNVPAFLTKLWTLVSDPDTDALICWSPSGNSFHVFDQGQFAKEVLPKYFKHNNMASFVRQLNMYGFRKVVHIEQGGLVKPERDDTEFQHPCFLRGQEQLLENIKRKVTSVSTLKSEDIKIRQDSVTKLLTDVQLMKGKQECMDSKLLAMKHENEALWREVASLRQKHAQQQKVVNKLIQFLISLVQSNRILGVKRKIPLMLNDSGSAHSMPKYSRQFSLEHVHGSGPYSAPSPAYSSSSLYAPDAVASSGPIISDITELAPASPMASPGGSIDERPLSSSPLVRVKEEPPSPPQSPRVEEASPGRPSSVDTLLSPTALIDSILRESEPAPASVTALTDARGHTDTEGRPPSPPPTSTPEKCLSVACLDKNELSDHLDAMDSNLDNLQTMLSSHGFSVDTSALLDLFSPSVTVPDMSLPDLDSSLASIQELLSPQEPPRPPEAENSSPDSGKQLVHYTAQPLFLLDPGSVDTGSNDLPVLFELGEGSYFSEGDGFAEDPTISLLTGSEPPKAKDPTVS
CRX, sequence (O43186 whole entry): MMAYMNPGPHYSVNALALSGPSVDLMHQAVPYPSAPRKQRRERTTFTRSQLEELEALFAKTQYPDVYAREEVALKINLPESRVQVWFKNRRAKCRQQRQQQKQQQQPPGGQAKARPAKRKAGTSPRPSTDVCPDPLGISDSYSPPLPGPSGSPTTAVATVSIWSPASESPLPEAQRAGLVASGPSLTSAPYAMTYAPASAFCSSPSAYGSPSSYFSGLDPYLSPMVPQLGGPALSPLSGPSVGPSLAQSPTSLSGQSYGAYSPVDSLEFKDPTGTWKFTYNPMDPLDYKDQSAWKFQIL
ELF4, sequence (Q99607 whole entry): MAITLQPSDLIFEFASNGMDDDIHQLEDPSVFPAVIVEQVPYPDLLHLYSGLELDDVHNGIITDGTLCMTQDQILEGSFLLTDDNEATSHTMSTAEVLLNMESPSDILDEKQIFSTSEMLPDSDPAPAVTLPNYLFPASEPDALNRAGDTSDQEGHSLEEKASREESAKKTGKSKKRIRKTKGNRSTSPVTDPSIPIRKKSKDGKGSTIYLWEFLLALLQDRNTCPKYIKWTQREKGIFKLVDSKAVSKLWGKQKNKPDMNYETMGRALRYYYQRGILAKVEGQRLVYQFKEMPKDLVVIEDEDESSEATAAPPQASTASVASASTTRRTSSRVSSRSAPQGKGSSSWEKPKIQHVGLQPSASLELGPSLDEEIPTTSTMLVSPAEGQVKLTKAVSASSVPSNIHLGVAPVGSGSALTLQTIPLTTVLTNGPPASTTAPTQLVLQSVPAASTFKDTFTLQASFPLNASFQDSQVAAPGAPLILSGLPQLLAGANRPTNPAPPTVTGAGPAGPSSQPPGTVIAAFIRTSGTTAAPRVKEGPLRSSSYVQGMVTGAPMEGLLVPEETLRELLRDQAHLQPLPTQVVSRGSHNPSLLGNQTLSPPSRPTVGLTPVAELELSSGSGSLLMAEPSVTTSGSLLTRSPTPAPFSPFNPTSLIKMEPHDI

Sequence: ATGCTT
- binding signal (FLI1): 1.35 fold enrichment (6-mer frequency, TF over GST control)
- binding signal (ELK1): 1.42 fold enrichment (6-mer frequency, TF over GST control)
- binding signal (GABPA): 1.26 fold enrichment (6-mer frequency, TF over GST control)
- binding signal (ERG): 1.32 fold enrichment (6-mer frequency, TF over GST control)
- binding signal (ELF1): 1.27 fold enrichment (6-mer frequency, TF over GST control)
- binding signal (EHF): 1.29 fold enrichment (6-mer frequency, TF over GST control)
- binding signal (SPI1): 1.24 fold enrichment (6-mer frequency, TF over GST control)
- binding signal (SPIB): 1.4 fold enrichment (6-mer frequency, TF over GST control)
- binding signal (ELK3): 1.36 fold enrichment (6-mer frequency, TF over GST control)
- binding signal (FEV): 1.2 fold enrichment (6-mer frequency, TF over GST control)
- binding signal (ETV5): 1.29 fold enrichment (6-mer frequency, TF over GST control)
- binding signal (HSF1): 1.23 fold enrichment (6-mer frequency, TF over GST control)
- binding signal (SPIC): 1.6 fold enrichment (6-mer frequency, TF over GST control)
- binding signal (ELF4): 1.3 fold enrichment (6-mer frequency, TF over GST control)
- binding signal (ELK4): 1.45 fold enrichment (6-mer frequency, TF over GST control)
- binding signal (ETV2): 1.29 fold enrichment (6-mer frequency, TF over GST control)
- binding signal (ELF3): 1.35 fold enrichment (6-mer frequency, TF over GST control)
- binding signal (CRX): 1.24 fold enrichment (6-mer frequency, TF over GST control)
- binding signal (ETV1): 1.3 fold enrichment (6-mer frequency, TF over GST control)
